Reference: paper PMC9838217, “Structure of SALL4 zinc finger domain reveals link between AT-rich DNA binding and Okihiro syndrome”
Positions count from the first letter of the chain named.

Key:
Assay in all cases: HT-SELEX; high values mean tight binding
Conditions in all cases: protein: recombinant; vector His6-GST; dsDNA, one strand shown
[1] = target: T1, SALL4 ZFC4 WT (HT-SELEX) (Mus musculus, UniProt Q8BX22 870-940)
T1 sequence: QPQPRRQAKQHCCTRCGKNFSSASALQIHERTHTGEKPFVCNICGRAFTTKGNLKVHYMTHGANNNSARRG
Method in brief: (§1)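 Purified recombinant mouse SALL4 zinc finger cluster 4 (residues 870–940, 1 µg) and library DNA (1.5 µg first cycle, 200 ng later) were incubated for 10 min at room temperature in 100 µl of 10 mM Tris–HCl pH 7.5, 50 mM NaCl, poly(dI-dC) and DTT. After Ni2+ bead capture and up to 6 triplicate cycles of selection, DNA was MiSeq-sequenced and scanned for 6-mers. Binding signal is the fold change in each canonical k-mer's read fraction relative to the initial random library.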

[2] = target: T2, SALL4 ZFC4 R900W (HT-SELEX) (Mus musculus, UniProt Q8BX22 870-940, R900W)
T2 sequence: T1 sequence with R31W
Method in brief: as §1

[3] = target: T3, SALL4 ZFC4 G921D (HT-SELEX) (Mus musculus, UniProt Q8BX22 870-940, G921D)
T3 sequence: T1 sequence with G52D
Method in brief: as §1

| Sequence | binding signal [1] | binding signal [2] | binding signal [3] |
| --- | --- | --- | --- |
| GTCTAA | 1.16 ± 0.029 fold-change vs cycle 0 | 1.28 ± 0.0593 fold-change vs cycle 0 | 1.27 ± 0.0407 fold-change vs cycle 0 |
| GATTAC | 1.43 ± 0.106 fold-change vs cycle 0 | 1.54 ± 0.0979 fold-change vs cycle 0 | 1.45 ± 0.0912 fold-change vs cycle 0 |
| GATGGA | 0.878 ± 0.0295 fold-change vs cycle 0 | 0.978 ± 0.0402 fold-change vs cycle 0 | 0.97 ± 0.0258 fold-change vs cycle 0 |
| TCTACA | 1.24 ± 0.0179 fold-change vs cycle 0 | 1.33 ± 0.0358 fold-change vs cycle 0 | 1.29 ± 0.0644 fold-change vs cycle 0 |
| CTGAAG | 0.866 ± 0.0297 fold-change vs cycle 0 | 1.01 ± 0.0356 fold-change vs cycle 0 | 1.03 ± 0.0122 fold-change vs cycle 0 |
| ACACCG | 0.325 ± 0.0278 fold-change vs cycle 0 | 0.384 ± 0.0241 fold-change vs cycle 0 | 0.5 ± 0.0673 fold-change vs cycle 0 |
| AGAAAG | 1.31 ± 0.0378 fold-change vs cycle 0 | 1.52 ± 0.0945 fold-change vs cycle 0 | 1.36 ± 0.112 fold-change vs cycle 0 |
| ATCGTG | 0.701 ± 0.0455 fold-change vs cycle 0 | 0.775 ± 0.0256 fold-change vs cycle 0 | 0.876 ± 0.0311 fold-change vs cycle 0 |
| CCATGG | 0.445 ± 0.023 fold-change vs cycle 0 | 0.524 ± 0.00825 fold-change vs cycle 0 | 0.622 ± 0.0615 fold-change vs cycle 0 |
| ATTGAG | 1.27 ± 0.0638 fold-change vs cycle 0 | 1.38 ± 0.0358 fold-change vs cycle 0 | 1.36 ± 0.122 fold-change vs cycle 0 |
| ACGATA | 1.28 ± 0.0502 fold-change vs cycle 0 | 1.3 ± 0.0452 fold-change vs cycle 0 | 1.26 ± 0.0543 fold-change vs cycle 0 |
| GTAAAA | 1.69 ± 0.0918 fold-change vs cycle 0 | 1.73 ± 0.0898 fold-change vs cycle 0 | 1.53 ± 0.125 fold-change vs cycle 0 |
| ACGGGA | 0.422 ± 0.0189 fold-change vs cycle 0 | 0.506 ± 0.0223 fold-change vs cycle 0 | 0.583 ± 0.0299 fold-change vs cycle 0 |
| AGTGTG | 0.745 ± 0.0331 fold-change vs cycle 0 | 0.85 ± 0.0147 fold-change vs cycle 0 | 0.909 ± 0.0296 fold-change vs cycle 0 |
| CGATAG | 0.68 ± 0.0214 fold-change vs cycle 0 | 0.774 ± 0.0246 fold-change vs cycle 0 | 0.851 ± 0.0176 fold-change vs cycle 0 |
| AATACT | 2.02 ± 0.117 fold-change vs cycle 0 | 1.99 ± 0.126 fold-change vs cycle 0 | 1.82 ± 0.161 fold-change vs cycle 0 |
| ACAGCT | 0.616 ± 0.0411 fold-change vs cycle 0 | 0.714 ± 0.0328 fold-change vs cycle 0 | 0.811 ± 0.0395 fold-change vs cycle 0 |
| AGCTTG | 0.638 ± 0.0175 fold-change vs cycle 0 | 0.764 ± 0.0176 fold-change vs cycle 0 | 0.841 ± 0.049 fold-change vs cycle 0 |
| AGGGTA | 0.87 ± 0.0133 fold-change vs cycle 0 | 1 ± 0.0465 fold-change vs cycle 0 | 0.989 ± 0.0135 fold-change vs cycle 0 |
| CAGGTA | 0.825 ± 0.0117 fold-change vs cycle 0 | 0.927 ± 0.0176 fold-change vs cycle 0 | 0.973 ± 0.0448 fold-change vs cycle 0 |
| CAGATC | 0.723 ± 0.0477 fold-change vs cycle 0 | 0.849 ± 0.0155 fold-change vs cycle 0 | 0.964 ± 0.0486 fold-change vs cycle 0 |
| AGGTGC | 0.324 ± 0.00829 fold-change vs cycle 0 | 0.389 ± 0.0132 fold-change vs cycle 0 | 0.519 ± 0.0738 fold-change vs cycle 0 |
| GAGTCC | 0.481 ± 0.0188 fold-change vs cycle 0 | 0.549 ± 0.0274 fold-change vs cycle 0 | 0.669 ± 0.013 fold-change vs cycle 0 |
| AAGAAC | 1.29 ± 0.0399 fold-change vs cycle 0 | 1.49 ± 0.0657 fold-change vs cycle 0 | 1.38 ± 0.123 fold-change vs cycle 0 |
| ACCCAT | 0.847 ± 0.0456 fold-change vs cycle 0 | 0.916 ± 0.0414 fold-change vs cycle 0 | 0.954 ± 0.0193 fold-change vs cycle 0 |
| GCAGTA | 0.609 ± 0.0122 fold-change vs cycle 0 | 0.693 ± 0.0275 fold-change vs cycle 0 | 0.766 ± 0.032 fold-change vs cycle 0 |
| CCAGAC | 0.368 ± 0.0286 fold-change vs cycle 0 | 0.471 ± 0.0141 fold-change vs cycle 0 | 0.553 ± 0.0511 fold-change vs cycle 0 |
| ATACCC | 0.85 ± 0.0409 fold-change vs cycle 0 | 0.935 ± 0.04 fold-change vs cycle 0 | 0.962 ± 0.0418 fold-change vs cycle 0 |
| GCCTAC | 0.304 ± 0.0224 fold-change vs cycle 0 | 0.368 ± 0.00435 fold-change vs cycle 0 | 0.499 ± 0.0602 fold-change vs cycle 0 |
| AAAGAT | 2.08 ± 0.0847 fold-change vs cycle 0 | 2.1 ± 0.102 fold-change vs cycle 0 | 1.84 ± 0.163 fold-change vs cycle 0 |
